Inconclusive results are not listed. Calls follow the shape of the dose curve; as a rule, active = well fitted activation curve with a large enough effect; inconclusive = small, poorly fitted or top-dose-only effect; inactive = flat fitted curve, though single readings scatter.
experiment: qHTS for Inhibitors of Cell Surface uPA Generation: Confirmatory Assay for Cherry-picked Compounds; conditions: cell surface uPA activity generation, qHTS confirmation; series mostly up to 115 µM; inhibition: at the top concentration; also: 0% is about no effect
Outline: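 RAW 264.7 cells at 4000/well, incubated overnight, then treated with compounds. After 24 h at 37 C, viability was read by ATPlite luminescence. An increase in signal indicates blocked uPA-dependent LF entry.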

inhibition, inactive:
O=C(CCS(=O)(=O)c1ccc2c(c1)NC(=O)CS2)NCc1cccs1 0.665%, CN(C)c1ccc(S(=O)(=O)N2CCC(Cc3ccccc3)CC2)cn1 -0.623%, Cc1ccc2c(c1)N(CC(=O)NCCCc1ccccc1)C(=O)c1cccnc1O2 5.78%, Cn1nc(N2CCN(S(=O)(=O)c3ccccc3)CC2)c(=O)n(C)c1=O -0.274%, COc1ccc(C(C)=O)cc1CSC(=N)N -2.18%, CN1CCN(C2=Nc3ccccc3Oc3ccc(Cl)cc32)CC1 0.247%, COc1ccccc1C(=O)Nc1cccc(C(=O)c2ccccc2)c1 -2.99%, CCC(C)C(NC(=O)c1ccccc1)C(=O)Nc1ccc(S(=O)(=O)Nc2cc(C)nc(C)n2)cc1 (centres undefined) -2.37%, O=C(c1ccco1)N1CCN(c2ncccn2)CC1 -1.83%, COC(=O)c1ccc(CN2CCCC(CNC(=O)Cc3ccc(OC)cc3)C2)cc1 (centres undefined) -0.65%, CCC1(C)NC(=O)N(CC(=O)Nc2sc3c(c2C(N)=O)CCC3)C1=O (centres undefined) 7.12%, COc1ccc(C2C(C(=O)c3ccc(C)o3)=C(O)C(=O)N2CC2CCCO2)cc1OC (centres undefined) 0.493%, Cc1ccnc(N2CCN(C(=O)CSc3nc4ccccc4nc3N3CCC(C)CC3)CC2)c1 -3.35%, Cc1ccc(C23CC4CC(CC(C(=O)NN)(C4)C2)C3)cc1 -2.44%, CC(=O)c1cnc2nc(SCc3cccc(C)c3)nn2c1C -2.2%, CC(C)C[C@H]1CN([C@@H](CC(C)C)CN2CCCC2CN2C(=S)NC[C@@H]2Cc2ccc(O)cc2)C(=S)N1CC1CCCCC1 (some centres undefined) -2.13%, CCOc1cc(S(=O)(=O)NC2CC(C)(C)NC(C)(C)C2)ccc1Cl -0.311%, C=CCn1c(C)cc(C(=O)COC(=O)/C=C/c2cccc(OC)c2)c1C -2.92%, O=C(CSc1nncs1)NC(=O)NCc1ccco1 -3.16%, C[C@]12CCC(O)CC1CCC1C2CC[C@]2(C)C(c3cc(C(F)(F)F)n[nH]3)CCC12 (some centres undefined) -3.84%, C/C=C(/C(=C/C)c1ccc(O)cc1)c1ccc(O)cc1 -3.36%, COC(=O)c1cc(CNC(=O)c2ccc(N3CCCC3)c([N+](=O)[O-])c2)ccc1OC -2.35%, COc1ccc(C(=O)NC(C)c2cnn(-c3ccccn3)c2C)o1 (centres undefined) -1.83%, Cc1cccc(N2CCN(Cc3ccc(Br)o3)CC2)c1C 1.91%, CCC(=O)N(Cc1cc2ccc(C)cc2[nH]c1=O)c1ccccc1OC -1.46%, COc1ccccc1CNC(=O)CCCn1nc(C)c2c(C)n(-c3ccccc3)nc2c1=O -2.78%, NC(=O)c1ccc(NC(=O)CN2CCN(S(=O)(=O)c3ccc4ccccc4c3)CC2)cc1 1.49%, Cc1nc(NC(=O)CSc2nnc(C3CC3)n2C)sc1C(=O)N(C)C 0.743%, CCn1c(CNc2ccc(F)cc2)nnc1SCC(=O)Nc1ccccc1OC -2.14%, Oc1c(N=NC(=S)Nc2ccccc2F)c2ccccc2n1Cc1ccccc1Cl -0.999%, Cc1ccccc1OCCC(=O)NNC(=O)c1ccccc1F -0.751%, Cc1ccc(C)c(-c2ccc(=O)n(Cc3c(F)cccc3Cl)n2)c1 -3.64%, CSc1nc(N)nc2c1ncn2CC(=O)NCC1CCCO1 (centres undefined) 0.303%, Cc1ccc(S(=O)(=O)N(C)c2ccc(OC(=O)c3ccc(=O)[nH]c3)cc2)cc1 -1.78%, COc1cc(NS(=O)(=O)c2ccc(NC(=S)NC(=O)COc3ccccc3OC)cc2)nc(OC)n1 -0.876%, Cc1cc(NC(=O)COc2cccc([N+](=O)[O-])c2)no1 -2.33%, Cc1cc(N2C(=O)C(O)=C(C(=O)c3ccco3)C2c2ccc(Cl)cc2)no1 (centres undefined) -3.05%, COc1cc(CN2CCN(S(=O)(=O)c3ccccc3)CC2)cc(OC)c1OC 0.54%, CCN(C1CCS(=O)(=O)C1)S(=O)(=O)c1ccc2ccccc2c1 (centres undefined) -1.14%
